An excerpt weighted towards active compounds, which were near 8.6% of everything screened.
Marburg entry: blocks Marburg virus binding or cell entry. Marburg virus pseudotype entry/binding inhibition, cell-based. Potency, µM (top dose mostly 49.2 µM), inactives show top-dose activity change, negative = inhibition, most hits filed as inhibitors. 18,000 compounds, 6.5% hits. AID 720532
Lassa entry: Lassa virus entry inhibition | Potency, µM (titrated, usually from 49.2 µM), for inactives: at the top dose activity change, negative = inhibition, actives largely listed as inhibitors | 18,000 compounds, 4.1% hits | Lassa virus pseudotyped entry inhibition, cell-based qHTS | AID 720533
Starred values were filed as active, the others as inactive; ? = inconclusive; . = no result given; ! = repeats disagree; [ ] = remark or other dose. Calls follow the shape of the full dose curve; tested in HEK293 cells. % is scaled to controls: 0 for no effect and ±100 for the full control effect; potency is read from the fitted curve at half-maximal effect.

SMILES | Marburg entry | Lassa entry
Cc1ccc2nc(-c3ccccc3C)c(CN(CC3CCCO3)C(=O)c3cccs3)cc2c1 (stereo not drawn) | -27% | 4%
CCC1(C2CCN(Cc3ccccc3Cl)CC2)NC(=O)N(CC2COc3ccccc3O2)C1=O (stereo not drawn) | ? | -9%
CC(C)[C@@]1(NC(=O)[C@@H]2C[C@H]3c4cccc5[nH]cc(c45)C[C@@H]3N(C)C2)O[C@]2(O)[C@H]3CCCN3C(=O)[C@H](Cc3ccccc3)N2C1=O | ? | 1%[17.8 µM]
COc1ccccc1CNCCCCCCNCCCCCCCCNCCCCCCNCc1ccccc1OC | 7.9µM* | ?
COC(=O)C1=C(C)N(Cc2ccccc2)C(=NCCc2c[nH]c3ccccc23)NC1c1cccc(F)c1 (stereo not drawn) | -17%[8.59 µM] | .
COc1ccc2ncn(-c3cc(OC(C)c4ccccc4Cl)c(C(N)=O)s3)c2c1 (stereo not drawn) | 0.32µM* | ?
COC(=O)C[C@](O)(CCCC(C)(C)O)C(=O)O[C@@H]1C(OC)=CC23CCCN2CCc2cc4c(cc2[C@H]13)OCO4 (stereo partly drawn) | ? | 22µM*
COc1cc2c(cc1Nc1nc(Nc3ccsc3C(N)=O)c3cc[nH]c3n1)N(C(=O)CN(C)C)CCC2 | 1.6µM* | .
CC(C)=CCCC(C)=CCN1C(=O)[C@]2(O[C@H](COc3ccccc3)CC3=CCCC32)c2c(Br)cccc21 (stereo partly drawn) | -3%[8.59 µM] | -17%[8.59 µM]
NCCc1ccccn1 | 16% | -3%
CCN1CCCC1CNC(=O)c1cc(S(N)(=O)=O)ccc1OC (stereo not drawn) | 3% | 17%
NC(=O)CNC(=O)[C@H](Cc1ccccc1)NC(=O)[C@H](CCCN=C(N)N)NC(=O)[C@@H](N)Cc1ccc(O)cc1 | -18% | 7%
CC(CN1CCc2nnc(CNC(=O)c3cccc(F)c3)n2CC1)c1ccccc1 (stereo not drawn) | -9% | 0%
CN1CCN2c3ccccc3Cc3ccccc3C2C1 (stereo not drawn) | 35µM* | ?
COC(=O)C1=C(C(=O)OC)[C@@H]2Nc3ccccc3[C@@]23C[C@@H](C(=O)OC)N(C(=O)NCCBr)C3=N1 | 78%[8.59 µM] | -11%[8.59 µM]
CN1CCCC(CC2c3ccccc3Sc3ccccc32)C1 (stereo not drawn) | 7.9µM* | ?
COC(=O)[C@H](C(C)C)N(Cc1cc(OC)cc(OC)c1)S(=O)(=O)CCl | -23% | .
COC(=O)CC(Oc1c(C)n(C)c2ccccc2c1=O)c1ccccc1 (stereo not drawn) | -5%[8.59 µM] | -6%[8.59 µM]
C=C1CCC2C(C)(CO)C(O)CCC2(C)C1C/C=C1\C(=O)OCC1O (stereo not drawn) | 11µM* | ?
CC1CC2OC2/C=C\C=C/C(=O)Cc2c(Cl)c(O)cc(O)c2C(=O)O1 (stereo not drawn) | 2.5µM* | 7.9µM*
COc1ccc(CC(N)C(=O)N[C@H]2[C@@H](O)[C@H](n3cnc4c(N(C)C)ncnc43)O[C@@H]2CO)cc1 (stereo partly drawn) | 6.3µM* | 1.3µM*
CC=C(C)C(=O)O[C@H]1C(C)=C2[C@@H]3OC(=O)[C@@](C)(O)[C@@]3(O)[C@@H](OC(=O)CCC)C[C@](C)(OC(C)=O)[C@@H]2[C@@H]1OC(=O)CCCCCCC | 40µM* | 40µM*
C[C@@H]1CC(=O)NN=C1c1ccc(NN=C(C#N)C#N)cc1 | -9% | -25%
CC1(OC(=O)c2cnc3ccccc3n2)C(=O)C=C2C=C3CCCN3C=C2C1=O (stereo not drawn) | 2%[8.59 µM] | 5%[8.59 µM]
CCCCC/C=C/C=C1/C(=O)C=C[C@@H]1C/C=C\CCCC(=O)O | ? | 16µM*!
SMILES | Marburg entry | Lassa entry
COCc1c(C(=O)NC2CCCC2)cnn1-c1nccc(-c2cccs2)n1 | 21% | 14%
CC/C(=C(\c1ccccc1)c1ccc(OCCN(C)C)cc1)c1ccccc1 | 10µM*! | .
COC(=O)C1=C2C=C(C)CC(C)N2C(=O)NC1c1ccccc1 (stereo not drawn) | 30%[8.59 µM] | 18%[8.59 µM]
COc1ccc(C(OCCN2CCC[C@@H](C(=O)O)C2)(c2ccc(OC)cc2)c2ccc(OC)cc2)cc1 | -21% | 6.3µM*
OCC(O)COc1ccc(Cl)cc1 (stereo not drawn) | 18% | -4%
CCC(/C=C1\Sc2ccc(OC)cc2N1CCO)=C\c1sc2ccc(OC)cc2[n+]1CCO | 5% | -20%
CN1CCC(=C2c3ccccc3CCc3cccnc32)CC1 | -25% | -5%
CCCCCCCCCCCCCCCCCCNC(=O)OC1CCN(C(=O)OC[C@H](COC(=O)N(Cc2cccc[n+]2CC)C(=O)c2ccccc2OC)OC)CC1 | 11µM* | 13µM*
O=C1CC[C@@]2(O)[C@H]3Cc4ccc(O)c5c4[C@@]2(CCN3CC2CC2)[C@H]1O5 | -28% | 2%
COc1ccc2c(c1OC)C(=O)O[C@@H]2[C@H]1c2c(cc3c(c2OC)OCO3)CCN1C | ? | -15%
CC(=O)OC[C@H]1O[C@@H](ON=C2C[C@@H](O)[C@@H](O)[C@@H]3[C@H]4C(=O)N(C5CCCCC5)C(=O)[C@@H]4CC[C@@H]23)[C@H](OC(C)=O)[C@@H](OC(C)=O)[C@H]1OC(C)=O | -25%[8.59 µM] | -1%[8.59 µM]
COC(=O)[C@@H]1[C@@H](c2ccccc2)NC(=O)N(CCc2cc(OC)c(OC)c(OC)c2)[C@@H]1C | -31%[8.59 µM] | -7%[8.59 µM]
Cc1ccc(OCC(O)C(C)NC(C)C)c2c1CCC2 (stereo not drawn) | 13µM* | ?
Oc1ccc2c3c1O[C@H]1[C@@H](O)CC[C@]4(O)[C@H](C2)N(CC2CCC2)CC[C@@]314 | -13%[17.8 µM] | -3%[17.8 µM]
COCCN1C(=O)CC[C@@]23C1=NC(C(=O)OC)=C(C(=O)OC)[C@@H]2N(CC=C(C)C)c1ccccc13 | -14%[8.59 µM] | -9%[8.59 µM]
COc1cccc(CCc2ccccc2OCC(CN(C)C)OC(=O)CCC(=O)O)c1 (stereo not drawn) | 11µM* | 22µM*
CC(c1ccon1)N(C)C(=O)c1cnn(-c2ncc3c(n2)-c2ccccc2CC3)c1C1CC1 (stereo not drawn) | 5% | 22%
CCC1CC2C=CCS[P@](=O)(O2)O1 (stereo partly drawn) | 18% | -31%
C=C(C)[C@H]1O[C@H]2CC[C@@]3(C)[C@@](O)(CC[C@H]4[C@@H]5OC(C)(C)[C@H]6C[C@@H]7C(=C)Cc8c(Cl)cc9[nH]c(c5c9c8[C@@]76O)[C@@]43C)[C@]23O[C@@H]3[C@H]1O | ? | 25µM*
Cc1cc(C(=O)Nc2ccccc2-c2nc(CNC(=O)C3COc4ccccc4O3)c(C)o2)c(C)o1 (stereo not drawn) | ? | 2%
C[C@H]1CCC[C@H](O)CCCCCc2cc(O)cc(O)c2C(=O)O1 | 14% | -26%
C=CCO[C@@H]1C=C[C@@H](c2ccccc2)O[C@@H]1COC | 18%[8.59 µM] | 4%[8.59 µM]
CN1C2CC(OC(=O)C(CO)c3ccccc3)CC1C(O)C2 (stereo not drawn) | 8% | 9%
CC[C@H]1OC(=O)C[C@@H](O)[C@H](C)[C@@H](O[C@@H]2O[C@H](C)[C@@H](O[C@H]3C[C@@](C)(O)[C@@H](O)[C@H](C)O3)[C@H](N(C)C)[C@H]2O)[C@@H](CC=O)C[C@@H](C)C(=O)/C=C/C(C)=C/[C@@H]1CO[C@@H]1O[C@H](C)[C@@H](O)[C@@H](OC)[C@H]1OC | -20% | 1%
COc1ccc(COc2cc(-c3cccc(OC)c3)nc3ccc(NC(=O)c4ccc(Cl)cc4)cc23)cc1 | -18% | -29%
SMILES | Marburg entry | Lassa entry
COC(=O)[C@@H]1CCCN1Cc1ccc2c(c1)CN(Cc1ccc(OC)c(C)c1)CCO2 | 3% | -15%
C[C@@H](Cc1ccccc1)Nc1ncnc2c1ncn2[C@@H]1O[C@H](CO)[C@@H](O)[C@H]1O | 48% | 3%
COC1C(O)CC(=O)OC(C)C/C=C/C=C/[C@@H](OC2CCC(N(C)C)C(C)O2)C(C)C[C@@H](CC=O)[C@@H]1O[C@H]1OC(C)[C@H](O[C@@H]2C[C@@](C)(O)C(O)C(C)O2)C(N(C)C)C1O (stereo partly drawn) | 6.3µM* | -20%
OCCOCCN1CCN(C(c2ccccc2)c2ccc(Cl)cc2)CC1 (stereo not drawn) | ? | -17%
NCCc1c[nH]c2ccc(O)cc12 | -10% | -11%
CCCCCC(=O)CC[C@@H]1[C@@H](C/C=C\CCCC(=O)O)[C@@H](O)C[C@H]1O | 4% | -14%

Bioassay records deposited in PubChem BioAssay by National Center for Advancing Translational Sciences (NCATS).
